Publication PMC4336329 (PLoS ONE, 2015)
Among all 310,000 compounds or so, about 14,000 (4.5%) showed an effect of 50% or more. The effect is printed as a negative number. This is one part of a sample in which strong results are shown more often than they occur.

Target: human ether-à-go-go-related gene (hERG) potassium channel (human, UniProt Q12809)
Assay: primary screen, population patch clamp on CHO cells stably expressing hERG; higher = less effect of the substance
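Note: peak tail current of the secondary pulse compared with the same well before compound.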

human ether-à-go-go-related gene (hERG) potassium channel, sequence (Q12809 whole entry, looked up): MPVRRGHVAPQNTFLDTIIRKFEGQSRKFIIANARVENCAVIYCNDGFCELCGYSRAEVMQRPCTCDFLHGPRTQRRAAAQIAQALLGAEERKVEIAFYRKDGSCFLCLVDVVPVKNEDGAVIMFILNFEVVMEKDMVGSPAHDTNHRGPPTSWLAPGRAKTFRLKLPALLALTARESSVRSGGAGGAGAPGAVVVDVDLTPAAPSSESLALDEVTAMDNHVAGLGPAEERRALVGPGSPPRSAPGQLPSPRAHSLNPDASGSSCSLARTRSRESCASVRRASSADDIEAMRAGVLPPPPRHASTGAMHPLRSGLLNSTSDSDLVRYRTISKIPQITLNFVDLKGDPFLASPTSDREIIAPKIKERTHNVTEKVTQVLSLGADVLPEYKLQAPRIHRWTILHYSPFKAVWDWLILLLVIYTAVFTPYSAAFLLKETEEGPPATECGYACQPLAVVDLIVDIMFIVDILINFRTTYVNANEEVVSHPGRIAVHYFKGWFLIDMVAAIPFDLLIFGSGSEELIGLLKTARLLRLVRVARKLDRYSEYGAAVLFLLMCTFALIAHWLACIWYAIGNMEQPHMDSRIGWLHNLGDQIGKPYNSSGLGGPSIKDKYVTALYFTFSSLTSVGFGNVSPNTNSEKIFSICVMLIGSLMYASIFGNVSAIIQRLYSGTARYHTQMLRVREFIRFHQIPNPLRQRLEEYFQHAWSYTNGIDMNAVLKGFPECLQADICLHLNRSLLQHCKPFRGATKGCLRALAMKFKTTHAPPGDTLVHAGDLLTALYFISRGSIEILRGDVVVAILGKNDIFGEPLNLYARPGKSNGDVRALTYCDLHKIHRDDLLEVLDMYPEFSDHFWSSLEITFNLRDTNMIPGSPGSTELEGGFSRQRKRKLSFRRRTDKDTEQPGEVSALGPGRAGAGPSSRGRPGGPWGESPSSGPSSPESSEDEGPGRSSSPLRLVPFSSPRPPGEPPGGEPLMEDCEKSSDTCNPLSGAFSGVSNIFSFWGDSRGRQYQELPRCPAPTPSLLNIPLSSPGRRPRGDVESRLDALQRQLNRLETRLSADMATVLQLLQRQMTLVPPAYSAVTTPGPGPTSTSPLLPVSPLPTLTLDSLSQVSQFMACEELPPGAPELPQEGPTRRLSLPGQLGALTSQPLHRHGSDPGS

**Q.** How did the “hERG current change (%, negative = inhibition) at 10uM” value turn out when `CC(C)CN1CCN(Cc2ccccc2C(F)(F)F)CC1CCO` (stereo not shown) was run?
**A.** The value was 4.5%.

**Q.** `O=C(Nc1ccccc1Oc1ccccc1)C1CCCC1` was tested. Which “hERG current change (%, negative = inhibition) at 10uM” value did it give?
**A.** The value was 6.32%.

**Q.** With `COC(=O)c1cc(CNC(=O)c2ccccc2Cl)ccc1OC` as the compound, how does the “hERG current change (%, negative = inhibition) at 10uM” value read?
**A.** The value was 0.487%.

**Q.** For `O/N=C/c1cn(-c2ccccc2)nc1-c1cccnc1`, which “hERG current change (%, negative = inhibition) at 10uM” value is on record?
**A.** Its value is -31.6%.

**Q.** How did the “hERG current change (%, negative = inhibition) at 10uM” value turn out when `O=C(CN1CCN(C(=O)c2ccc(-c3nc4ccccc4s3)o2)CC1)Nc1ccc(F)cc1` was run?
**A.** Its value is -72.3%.

**Q.** How did the “hERG current change (%, negative = inhibition) at 10uM” value turn out when `Cc1ccc(-c2cc(C(=O)NCCCn3ccnc3)c3ccccc3n2)s1` was run?
**A.** Its value is -70.9%.

**Q.** How did the “hERG current change (%, negative = inhibition) at 10uM” value turn out when `CCCN(Cc1nc(-c2ccc(Cl)cc2)no1)CC1CCCO1` (stereo not shown) was run?
**A.** Its value is -8.15%.

**Q.** With `O=S(=O)(c1ccccc1)N1CCN(CCc2ccccc2)CC1` as the compound, how does the “hERG current change (%, negative = inhibition) at 10uM” value read?
**A.** The value was 14.2%.

**Q.** `O=C(Cn1cnc([N+](=O)[O-])n1)N/N=C/c1ccccc1O` was tested. Which “hERG current change (%, negative = inhibition) at 10uM” value did it give?
**A.** The value was 14.4%.

**Q.** `CCC1=C2CC[C@H]3C(=O)N(CC)C(=O)[C@H]3[C@H]2[C@@]2(Cc3ccccc3)C(=NCCOC)OC(=O)N2C1=O` was tested. Which “hERG current change (%, negative = inhibition) at 10uM” value did it give?
**A.** Its value is 10%.

**Q.** `CCOc1ccc(S(=O)(=O)N2CCCC(C(=O)NCc3ccco3)C2)cc1` (stereo not shown) was tested. Which “hERG current change (%, negative = inhibition) at 10uM” value did it give?
**A.** The value was -4.45%.

**Q.** For `COc1cc(CNc2ccccc2)c([N+](=O)[O-])cc1OC.O=C(O)C(=O)O`, which “hERG current change (%, negative = inhibition) at 10uM” value is on record?
**A.** The value was -3.72%.

**Q.** Which “hERG current change (%, negative = inhibition) at 10uM” value does the source give for `CCOc1ccc(NC(=O)Cn2nc(C(N)=O)c3ccccc3c2=O)cc1S(=O)(=O)N1CCCC1` here?
**A.** Its value is 0.537%.

**Q.** With `Cc1ccc(C(C)C)c(OCCCn2ccnc2C)c1.O=C(O)C(=O)O` as the compound, how does the “hERG current change (%, negative = inhibition) at 10uM” value read?
**A.** The value was -63.8%.

**Q.** How did the “hERG current change (%, negative = inhibition) at 10uM” value turn out when `CCOCCCNC(=O)c1ccc2c(c1)ncn2-c1ccc(CC)cc1` was run?
**A.** Its value is -43.8%.

**Q.** `Cc1cc(C)c2nc(N3CCN(C(=O)c4cccs4)CC3)sc2c1` was tested. Which “hERG current change (%, negative = inhibition) at 10uM” value did it give?
**A.** The value was 0.575%.

**Q.** With `CCCCCn1c(=O)[nH]c2cc(C(=O)N3CCN(C(=O)OCC)CC3)ccc2c1=O` as the compound, how does the “hERG current change (%, negative = inhibition) at 10uM” value read?
**A.** Its value is -9.61%.

**Q.** For `O=C(Cn1nnc(-c2ccccc2NC(=O)c2ccccc2F)n1)NCc1ccco1`, which “hERG current change (%, negative = inhibition) at 10uM” value is on record?
**A.** The value was 10.1%.

**Q.** With `CCN(c1ccccc1)S(=O)(=O)c1ccc(OC)c(NC(=O)Cn2cnc3c2c(=O)n(C)c(=O)n3C)c1` as the compound, how does the “hERG current change (%, negative = inhibition) at 10uM” value read?
**A.** Its value is -66%.

**Q.** For `Br.Cn1c(=N)n(CC(=O)c2ccccc2)c2ccccc21`, which “hERG current change (%, negative = inhibition) at 10uM” value is on record?
**A.** Its value is -12.4%.

**Q.** Which “hERG current change (%, negative = inhibition) at 10uM” value does the source give for `CCOC(=O)C1CCN(CC(=O)Nc2ccc(OC)c(Cl)c2)CC1` here?
**A.** The value was -12.5%.

**Q.** Which “hERG current change (%, negative = inhibition) at 10uM” value does the source give for `COc1ccc(NC(=O)CSc2ccc3nnc(-c4cccnc4)n3n2)c(OC)c1` here?
**A.** The value was -32.4%.

**Q.** With `Cc1nnc(SCC(=O)NC2CCCc3ccccc32)n1-c1ccccc1` (stereo not shown) as the compound, how does the “hERG current change (%, negative = inhibition) at 10uM” value read?
**A.** Its value is -0.602%.

**Q.** With `O=C(Nc1ccc(Br)cc1Br)c1cccc2c1C(=O)N(C1CCCCC1)C2` as the compound, how does the “hERG current change (%, negative = inhibition) at 10uM” value read?
**A.** The value was 12.8%.

**Q.** `CN(Cc1ccccn1)Cc1cn(Cc2ccccc2)nc1-c1ccc2c(c1)OCO2` was tested. Which “hERG current change (%, negative = inhibition) at 10uM” value did it give?
**A.** Its value is -20.6%.

**Q.** Which “hERG current change (%, negative = inhibition) at 10uM” value does the source give for `CCN(CC)S(=O)(=O)c1cc(C(=O)Nc2ccncc2)ccc1Cl` here?
**A.** The value was -66.3%.

**Q.** With `Cc1ccc(NC(=O)c2cccc(S(=O)(=O)NCc3ccccc3)c2)nc1` as the compound, how does the “hERG current change (%, negative = inhibition) at 10uM” value read?
**A.** Its value is -50.7%.

**Q.** How did the “hERG current change (%, negative = inhibition) at 10uM” value turn out when `Cc1ccc2c(c1)NC(=O)C(CC(=O)NCCCN1CCCCC1C)O2` (stereo not shown) was run?
**A.** Its value is -4.68%.

**Q.** How did the “hERG current change (%, negative = inhibition) at 10uM” value turn out when `COc1cccc(C(=O)C2CCCN(Cc3cccc4c3OCO4)C2)c1` (stereo not shown) was run?
**A.** Its value is -49.4%.

**Q.** With `CC(C)C(=O)NCCc1nc(-c2ccccc2Cl)no1` as the compound, how does the “hERG current change (%, negative = inhibition) at 10uM” value read?
**A.** The value was 16.1%.

**Q.** With `COc1ccccc1CN(C)C(=O)c1cc(-c2cccs2)nc2ccccc12` as the compound, how does the “hERG current change (%, negative = inhibition) at 10uM” value read?
**A.** Its value is 4.13%.

**Q.** For `O=C(COC(=O)c1ccccc1SCC(=O)N1CCCC1)NC1CCCCC1`, which “hERG current change (%, negative = inhibition) at 10uM” value is on record?
**A.** Its value is -5.12%.

**Q.** Which “hERG current change (%, negative = inhibition) at 10uM” value does the source give for `CCCCNC(=O)c1nn2cc(Br)cnc2c1Br` here?
**A.** Its value is -62.3%.

**Q.** `CC(=O)c1ccc(NS(=O)(=O)c2ccc3c(c2)CCC(=O)N3)cc1` was tested. Which “hERG current change (%, negative = inhibition) at 10uM” value did it give?
**A.** The value was 8.49%.

**Q.** For `COc1ccc(/C=N/NC(=O)C(C)Sc2ccccn2)cc1[N+](=O)[O-]` (stereo not shown), which “hERG current change (%, negative = inhibition) at 10uM” value is on record?
**A.** Its value is -7.8%.

**Q.** With `CCCc1ccc(-c2cc(C(=O)N3CCN(c4ccccn4)CC3)c3ccccc3n2)cc1` as the compound, how does the “hERG current change (%, negative = inhibition) at 10uM” value read?
**A.** Its value is 13.4%.

**Q.** With `COc1ccc(NC(=O)CCCN2C(=O)CN(C)C2=O)c(OC)c1` as the compound, how does the “hERG current change (%, negative = inhibition) at 10uM” value read?
**A.** Its value is -4.4%.

**Q.** With `O=C(Nc1cccc(Br)c1)c1cc(=O)c2ccccc2o1` as the compound, how does the “hERG current change (%, negative = inhibition) at 10uM” value read?
**A.** The value was 19.4%.

**Q.** With `N/C(=N\OC(=O)c1ccc(F)cc1)c1ccc(Br)cc1` as the compound, how does the “hERG current change (%, negative = inhibition) at 10uM” value read?
**A.** Its value is 15.4%.

**Q.** Which “hERG current change (%, negative = inhibition) at 10uM” value does the source give for `Cc1cccc(-n2cc(CN3CCN(C(=O)c4ncn[nH]4)CC3)c(-c3cccc(F)c3)n2)c1` here?
**A.** Its value is -16.5%.

**Q.** Which “hERG current change (%, negative = inhibition) at 10uM” value does the source give for `O=C(CCN1C(=O)C2C3C=CC(C3)C2C1=O)N1CCN(c2ccccc2Cl)CC1` (stereo not shown) here?
**A.** Its value is -57.2%.

**Q.** `N#Cc1ccc(CN2CCN(C(=O)c3cc(Cl)c4c(c3)OCCO4)CC2)cc1` was tested. Which “hERG current change (%, negative = inhibition) at 10uM” value did it give?
**A.** The value was -67.7%.

**Q.** How did the “hERG current change (%, negative = inhibition) at 10uM” value turn out when `CC1=NN(c2cccc(F)c2)C(=O)/C1=C/c1ccc(N(C)C)cc1` was run?
**A.** Its value is 6.38%.

**Q.** With `COc1ccccc1C(=O)NNC(=O)c1ccc(Br)o1` as the compound, how does the “hERG current change (%, negative = inhibition) at 10uM” value read?
**A.** The value was 14%.

**Q.** How did the “hERG current change (%, negative = inhibition) at 10uM” value turn out when `CC(=O)c1ccc(OCC(O)CN2CCN(CCN3C(=O)c4cccc5cccc(c45)C3=O)CC2)cc1.Cl` (stereo not shown) was run?
**A.** The value was -34.1%.

**Q.** How did the “hERG current change (%, negative = inhibition) at 10uM” value turn out when `Cc1cc(C)c(NC(=O)CSc2nnc(-c3ccco3)n2N)c(C)c1` was run?
**A.** Its value is -14.9%.

**Q.** For `COc1ccc(OC)c(CNc2nc3ccccc3n2CCN2CCCCC2)c1`, which “hERG current change (%, negative = inhibition) at 10uM” value is on record?
**A.** The value was -72.4%.

**Q.** For `CSC1=N/C(=C\c2ccccc2C)C(=O)S1`, which “hERG current change (%, negative = inhibition) at 10uM” value is on record?
**A.** Its value is 23.9%.

**Q.** How did the “hERG current change (%, negative = inhibition) at 10uM” value turn out when `Cc1ccccc1CSCC(=O)NCCSc1ccccn1` was run?
**A.** Its value is -3.24%.

**Q.** Which “hERG current change (%, negative = inhibition) at 10uM” value does the source give for `CCCn1c(N)c(C(=O)CN(C)CC(=O)Nc2ccccc2CC)c(=O)[nH]c1=O` here?
**A.** Its value is -42%.

**Q.** With `O=C(NCC1(N2CCOCC2)CCCCC1)c1ccc(Cl)c(S(=O)(=O)NCc2ccco2)c1` as the compound, how does the “hERG current change (%, negative = inhibition) at 10uM” value read?
**A.** Its value is -52.1%.

**Q.** For `O=C(Cn1c(=O)n(-c2cccc(Cl)c2)c(=O)n1CC(=O)N1CCCCC1)N1CCCCC1`, which “hERG current change (%, negative = inhibition) at 10uM” value is on record?
**A.** Its value is 4.64%.

**Q.** For `COc1cc(OC)c(NS(=O)(=O)c2cc(C(=O)OC(C)C(=O)NC3CC3)c(Cl)cc2Cl)cc1Cl` (stereo not shown), which “hERG current change (%, negative = inhibition) at 10uM” value is on record?
**A.** The value was -37%.

**Q.** `COC(=O)C1=C(C)OC(N)=C(C#N)C1c1cc(C)sc1C` (stereo not shown) was tested. Which “hERG current change (%, negative = inhibition) at 10uM” value did it give?
**A.** Its value is -0.682%.

**Q.** `Cc1ccc(C2=NN(C(=O)CCC(=O)O)C(c3ccc4c(c3)OCO4)C2)cc1` (stereo not shown) was tested. Which “hERG current change (%, negative = inhibition) at 10uM” value did it give?
**A.** The value was -2.17%.

**Q.** How did the “hERG current change (%, negative = inhibition) at 10uM” value turn out when `COc1cc(-c2noc(C)c2C#Cc2nccn2C)cc(OC)c1OC` was run?
**A.** Its value is -53.4%.

**Q.** How did the “hERG current change (%, negative = inhibition) at 10uM” value turn out when `COc1ccc(C(=O)NCCc2cccc(Cl)c2)cc1OC1CCN(C(C)=O)CC1` was run?
**A.** Its value is -16.1%.

**Q.** Which “hERG current change (%, negative = inhibition) at 10uM” value does the source give for `COc1ccc(CCn2c(=N)c(C(=O)NC3CCCC3)cc3c(=O)n4cccc(C)c4nc32)cc1` here?
**A.** The value was -77.8%.

**Q.** With `COc1cc2cc(CN(CCO)S(=O)(=O)c3ccccc3Cl)c(=O)[nH]c2cc1OC` as the compound, how does the “hERG current change (%, negative = inhibition) at 10uM” value read?
**A.** The value was 0.98%.

**Q.** With `Cc1ccc(CNCC(O)(c2ccccc2)c2ccc(F)cc2)cc1` (stereo not shown) as the compound, how does the “hERG current change (%, negative = inhibition) at 10uM” value read?
**A.** Its value is -45.6%.

**Q.** Which “hERG current change (%, negative = inhibition) at 10uM” value does the source give for `O=C(CSc1nc2c(cnn2-c2cccc(Cl)c2)c(=O)[nH]1)NCCC1=CCCCC1` here?
**A.** Its value is -16.7%.
